Experimental data taken from PubChem BioAssay.
The source made the active and inactive calls.

Assays:
[1] = binders of probe aFSTL3 on microarray, primary screen, stem cell growth factor project, biochemical, small-molecule microarray, fluorescence 635/667 (AID 1064); details: higher = more signal;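 further: measures binding of the biotinylated anti-FSTL3 antibody to printed compounds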
[2] = binders from COS7 lysate, DM2A8 probe, primary screen, torsin A project, cell lysate, small-molecule microarray, fluorescence 635/667 (AID 1065); details: higher = more signal, COS7 lysate expressing mutant human TOR1A
[3] = binders of probe aFGF2 on microarray, primary screen, stem cell growth factor project, biochemical, small-molecule microarray, fluorescence 635/667 (AID 1067); details: higher = more signal;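 further: measures binding of biotinylated aFGF2 protein to printed compounds on slides; z-score merges feature fluorescence and signal-to-noise across triplicate slides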
[4] = binders of probe aFGF10 on microarray, primary screen, stem cell growth factor project, biochemical, small-molecule microarray, fluorescence 635/667 (AID 1071); details: higher = more signal;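 further: score merges 667 nm spot intensity and signal to noise from triplicate slides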
[5] = molecular target: Neurogenic locus notch homolog protein 2 (Homo sapiens) (UniProt Q04721); experiment: Notch2 binders on small-molecule microarrays, primary screen, biochemical, small-molecule microarray, 635 nm fluorescence, stem cell growth factors (AID 1073); details: Notch2 binding, higher = more signal
Neurogenic locus notch homolog protein 2 (Homo sapiens), sequence (Q04721 whole entry, looked up, canonical isoform): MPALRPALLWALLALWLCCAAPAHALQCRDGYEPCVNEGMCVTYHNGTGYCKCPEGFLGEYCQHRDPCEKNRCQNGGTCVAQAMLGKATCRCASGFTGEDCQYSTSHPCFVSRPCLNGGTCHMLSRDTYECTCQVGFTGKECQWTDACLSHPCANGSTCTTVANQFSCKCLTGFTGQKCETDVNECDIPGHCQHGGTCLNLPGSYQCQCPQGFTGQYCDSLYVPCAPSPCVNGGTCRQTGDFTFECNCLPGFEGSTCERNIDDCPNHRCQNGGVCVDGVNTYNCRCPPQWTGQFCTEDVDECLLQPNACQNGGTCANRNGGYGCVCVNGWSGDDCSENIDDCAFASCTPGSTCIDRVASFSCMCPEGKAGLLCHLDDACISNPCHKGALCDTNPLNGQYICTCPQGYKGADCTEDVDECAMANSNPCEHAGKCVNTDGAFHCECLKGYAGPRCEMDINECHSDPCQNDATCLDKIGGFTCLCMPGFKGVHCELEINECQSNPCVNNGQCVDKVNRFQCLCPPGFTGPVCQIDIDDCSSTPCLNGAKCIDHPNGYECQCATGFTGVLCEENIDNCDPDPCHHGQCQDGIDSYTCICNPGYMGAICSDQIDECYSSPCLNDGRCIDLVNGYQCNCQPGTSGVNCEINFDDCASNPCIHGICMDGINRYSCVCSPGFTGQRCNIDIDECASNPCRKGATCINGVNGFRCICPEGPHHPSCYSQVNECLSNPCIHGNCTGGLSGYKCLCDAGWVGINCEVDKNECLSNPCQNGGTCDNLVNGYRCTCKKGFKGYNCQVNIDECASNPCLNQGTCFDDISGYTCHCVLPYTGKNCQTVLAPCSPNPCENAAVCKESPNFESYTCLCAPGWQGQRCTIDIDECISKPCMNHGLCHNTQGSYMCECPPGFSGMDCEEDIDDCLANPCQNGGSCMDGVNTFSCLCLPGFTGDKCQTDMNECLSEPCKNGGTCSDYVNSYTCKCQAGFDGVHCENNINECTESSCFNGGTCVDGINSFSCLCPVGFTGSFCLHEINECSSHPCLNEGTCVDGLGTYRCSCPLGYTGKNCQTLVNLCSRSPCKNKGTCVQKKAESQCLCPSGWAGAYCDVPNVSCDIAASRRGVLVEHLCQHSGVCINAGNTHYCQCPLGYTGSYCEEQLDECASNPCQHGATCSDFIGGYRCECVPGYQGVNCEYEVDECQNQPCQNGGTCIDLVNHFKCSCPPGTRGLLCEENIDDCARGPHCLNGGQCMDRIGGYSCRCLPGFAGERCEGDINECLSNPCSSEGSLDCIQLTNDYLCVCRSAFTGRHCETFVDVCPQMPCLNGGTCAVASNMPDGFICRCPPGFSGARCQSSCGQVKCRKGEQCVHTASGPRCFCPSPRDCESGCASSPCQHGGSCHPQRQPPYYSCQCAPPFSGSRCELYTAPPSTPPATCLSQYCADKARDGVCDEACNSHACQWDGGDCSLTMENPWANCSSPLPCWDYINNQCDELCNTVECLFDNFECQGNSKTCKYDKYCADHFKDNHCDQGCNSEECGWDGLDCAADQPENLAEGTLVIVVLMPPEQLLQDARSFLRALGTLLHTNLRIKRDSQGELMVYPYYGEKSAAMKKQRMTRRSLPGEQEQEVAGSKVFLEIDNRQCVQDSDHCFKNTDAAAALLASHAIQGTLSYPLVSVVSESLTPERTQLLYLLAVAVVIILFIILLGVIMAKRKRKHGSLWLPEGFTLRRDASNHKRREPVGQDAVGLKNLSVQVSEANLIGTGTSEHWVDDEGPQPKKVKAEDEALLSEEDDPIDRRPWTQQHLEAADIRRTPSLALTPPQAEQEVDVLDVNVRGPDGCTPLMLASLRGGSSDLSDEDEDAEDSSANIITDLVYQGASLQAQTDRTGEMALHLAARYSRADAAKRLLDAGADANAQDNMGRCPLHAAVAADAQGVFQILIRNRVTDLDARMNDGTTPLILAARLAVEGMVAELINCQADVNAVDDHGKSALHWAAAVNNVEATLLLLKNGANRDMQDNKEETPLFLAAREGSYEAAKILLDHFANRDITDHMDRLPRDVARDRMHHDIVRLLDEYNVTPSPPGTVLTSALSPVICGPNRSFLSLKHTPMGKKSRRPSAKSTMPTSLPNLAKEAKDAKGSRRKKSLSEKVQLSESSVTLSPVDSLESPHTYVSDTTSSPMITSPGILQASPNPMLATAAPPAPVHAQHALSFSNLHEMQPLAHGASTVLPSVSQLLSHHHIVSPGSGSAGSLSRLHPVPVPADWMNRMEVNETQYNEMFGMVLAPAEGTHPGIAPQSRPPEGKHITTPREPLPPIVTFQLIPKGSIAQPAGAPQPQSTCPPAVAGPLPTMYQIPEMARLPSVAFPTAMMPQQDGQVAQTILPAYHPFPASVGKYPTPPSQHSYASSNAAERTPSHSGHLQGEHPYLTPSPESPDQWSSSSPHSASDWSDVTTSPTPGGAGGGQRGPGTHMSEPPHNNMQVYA

[6] = molecular target: Pro-neuregulin-1, membrane-bound isoform (Homo sapiens) (UniProt Q02297); experiment: NRG1 binders on small-molecule microarrays, primary screen, psychiatric disease protein project, biochemical, small-molecule microarray, fluorescence 635/667 (AID 1075); details: NRG1 binding, 635 nm fluorescence, higher = more signal;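 further: score combines 667 nm spot fluorescence with signal to noise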
Pro-neuregulin-1, membrane-bound isoform (Homo sapiens), sequence (Q02297 whole entry, looked up, the tested form may be a part, canonical isoform): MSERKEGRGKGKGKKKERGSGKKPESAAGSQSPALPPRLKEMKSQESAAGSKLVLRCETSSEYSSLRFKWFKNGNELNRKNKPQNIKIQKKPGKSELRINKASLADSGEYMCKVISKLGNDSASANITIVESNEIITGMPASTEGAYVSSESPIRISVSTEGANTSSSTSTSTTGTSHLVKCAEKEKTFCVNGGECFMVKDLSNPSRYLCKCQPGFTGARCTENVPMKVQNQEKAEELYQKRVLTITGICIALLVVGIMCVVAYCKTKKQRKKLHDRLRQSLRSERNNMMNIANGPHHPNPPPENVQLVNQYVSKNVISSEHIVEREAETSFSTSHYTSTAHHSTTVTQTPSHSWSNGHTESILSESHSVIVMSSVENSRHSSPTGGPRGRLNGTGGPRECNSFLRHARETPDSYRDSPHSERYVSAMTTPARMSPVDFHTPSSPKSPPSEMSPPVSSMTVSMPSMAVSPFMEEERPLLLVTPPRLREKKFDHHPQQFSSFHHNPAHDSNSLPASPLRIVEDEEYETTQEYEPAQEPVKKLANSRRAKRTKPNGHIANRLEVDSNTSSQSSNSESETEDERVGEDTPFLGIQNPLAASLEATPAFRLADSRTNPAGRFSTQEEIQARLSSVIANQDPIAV

[7] = tested on: Neuregulin-1 EGF-like domain; experiment: binders of neuregulin-1 EGF-like domain, primary screen, biochemical, small-molecule microarray, 635 nm fluorescence (AID 1081); details: small-molecule microarray binding, higher = more signal;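 further: binding of the protein to compounds printed on small-molecule microarray slides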
[8] = FRG1 promoter luciferase signal modulators, primary screen, FRG1 inhibition for FSHD, cell-based, C2C12 myotubes, firefly/Renilla luciferase, luminescence (AID 1084); details: higher = more signal, called active from +8 up or from −8 down
[9] = binders of probe aFST on microarray, primary screen, stem cell growth factor project, biochemical, small-molecule microarray, fluorescence 635/667 (AID 1086); details: higher = more signal;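 further: score merges 667 nm fluorescence with signal-to-noise of each printed compound spot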
[10] = binders of probe aHhip on microarray, primary screen, stem cell growth factor project, biochemical, small-molecule microarray, fluorescence 635/667 (AID 1087); details: higher = more signal;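 further: score merges spot fluorescence at 667nm with spot signal to noise ratio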
[11] = tested on: PRMT1 (protein arginine N-methyltransferase 1); experiment: PRMT1 binders on small-molecule microarrays, primary screen, biochemical, small-molecule microarray, 635 nm fluorescence (AID 1088); details: small-molecule microarray binding, higher = more signal;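 further: binding of Prmt1 protein to compounds spotted on small-molecule microarray slides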
[12] = yeast growth modulation, basal conditions, primary screen, YJM789 clinical isolate, OD600, 24 h (AID 1089);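 further: growth of clinical yeast isolate S. cerevisiae YJM 789 seeded 1000 cells per well; test concentration not given here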; details: S. cerevisiae YJM789 growth, higher = more signal, called active from +8 up or from −8 down
[13] = fission yeast growth modulation, primary screen, strain 972, OD600, 24 h, no modulator (AID 1090);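 further: basal condition with compound alone and no growth modifier present; test concentration not given here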; details: S. pombe 972 growth, higher = more signal, called active from +8 up or from −8 down
[14] = S. cerevisiae growth modulation with rapamycin, primary screen, strain BY4716, OD600, 96 h (AID 1091); details: higher = more signal, called active from +8 up or from −8 down; further: test concentration not given here
[15] = molecular target: Torsin-1A-interacting protein 2 (Homo sapiens) (UniProt Q8NFQ8); experiment: LULL1 binders on small-molecule microarray, primary screen, cell lysate, human LULL1 lysate, 635/667 nm fluorescence (AID 1092); details: hLULL1 lysate binding, 635 nm fluorescence, higher = more signal;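 further: probe is lysate of COS7 cells overexpressing human LULL1; score merges per-feature 667 nm fluorescence with signal-to-noise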
Torsin-1A-interacting protein 2 (Homo sapiens), sequence (Q8NFQ8 whole entry, looked up): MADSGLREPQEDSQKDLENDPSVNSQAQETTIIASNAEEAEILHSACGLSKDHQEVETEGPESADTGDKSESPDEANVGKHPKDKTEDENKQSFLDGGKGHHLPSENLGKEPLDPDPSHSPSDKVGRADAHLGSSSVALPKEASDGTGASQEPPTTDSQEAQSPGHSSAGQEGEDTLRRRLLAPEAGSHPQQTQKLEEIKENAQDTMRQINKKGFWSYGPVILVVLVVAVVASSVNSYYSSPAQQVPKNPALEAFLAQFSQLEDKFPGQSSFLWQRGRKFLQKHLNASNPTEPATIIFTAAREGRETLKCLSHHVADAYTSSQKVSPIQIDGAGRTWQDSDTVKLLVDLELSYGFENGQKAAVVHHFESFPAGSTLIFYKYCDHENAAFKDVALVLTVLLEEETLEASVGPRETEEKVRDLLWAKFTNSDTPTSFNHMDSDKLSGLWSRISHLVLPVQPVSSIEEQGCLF

[16] = E. coli growth modulation, two-sided OD650, primary screen, E. coli filamentation project, strain DRC41, 24 h (AID 1093); details: OD650, 24 h, higher = more signal, called active from +8 up or from −8 down;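 further: MC1000 strain lacking acrAB efflux and sulA so SOS filamentation is blocked; test concentration not given here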
[17] = small-molecule microarray binders of probe aLefty2, primary screen, biochemical, biotinylated probe, 635/667 nm fluorescence (AID 1094); details: higher = more signal;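 further: score merges spot fluorescence near 667 nm with spot signal-to-noise ratio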
[18] = tested on: Noggin (protein binding on small-molecule microarray); experiment: Noggin binders on small-molecule microarray, primary screen, biochemical, 635/667 nm fluorescence (AID 1095); details: 635 nm fluorescence, higher = more signal;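 further: score merges 667 nm feature fluorescence with signal to noise over triplicate slides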
[19] = molecular target: Neurogenic locus notch homolog protein 3 (Homo sapiens) (UniProt Q9UM47); experiment: NOTCH3 binders on small-molecule microarray, primary screen, biochemical, 635/667 nm fluorescence (AID 1096); details: NOTCH3 binding, 635 nm fluorescence, higher = more signal
[20] = small-molecule microarray binders of probe aEGFR, primary screen, biochemical, biotinylated probe, 635/667 nm fluorescence (AID 1097); details: higher = more signal;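 further: probe is a biotinylated anti-EGFR antibody binding compounds printed on slides; score combines fluorescence near 667 nm and signal to noise of each spot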

SMILES | composite z-score [1] | composite z-score [2] | composite z-score [3] | composite z-score [4] | composite z-score [5] | composite z-score [6] | composite z-score [7] | z-score [8] | composite z-score [9] | composite z-score [10] | composite z-score [11] | z-score [12] | z-score [13] | z-score [14] | composite z-score [15] | z-score [16] | composite z-score [17] | composite z-score [18] | composite z-score [19] | composite z-score [20]
C=C(/C(=C/C[C@H](OC(=O)c1ccncc1)c1ccc(CO)o1)c1cnc2ccccc2c1)C(C)C | -0.418 | 0.0906 | -0.0325 | 1.21 | 1.44 | 0.519 | 1.17 | 0.368 (inactive) | 0.106 | 0.0373 | 1.52 | 1.22 (inactive) | -1.67 (inactive) | 0.433 (inactive) | 0.947 | -0.358 (inactive) | 0.0249 | 0.963 | 1.05 | 0.523
C=CCNC(=O)[C@@H]1[C@H]2C(=O)O[C@H](c3ccccc3)[C@H](c3ccccc3)N2[C@H](c2ccc(O)cc2)[C@@]12C(=O)N(C(=O)OCCOC)c1ccc(C#CC3=CCCCC3)cc12 | -0.254 | 0.467 | -0.021 | 0.512 | 0.761 | 1 | 1.17 | 0.816 (inactive) | 0.668 | 0.951 | 1.49 | 0.675 (inactive) | 0.428 (inactive) | 0.969 (inactive) | 2.25 | -0.633 (inactive) | -0.156 | 1.14 | 1.09 | -0.0697
CCCC[C@@H]1C[C@H]1[C@@H](NC(=O)c1cccs1)c1ccccc1C(F)(F)F | 0.015 | 0.871 | 0.326 | 0.256 | 0.803 | 1.8 | 1.1 | -0.0362 (inactive) | -0.517 | -0.115 | 0.72 | 0.0064 (inactive) | -1.94 (inactive) | 1.08 (inactive) | 3.12 | -0.0873 (inactive) | 0.0864 | -0.597 | 0.168 | 0.0695
COCCCNC(=O)[C@@]1(CCC(=O)OC(C)(C)C)N=C(c2ccc(OCCCO)cc2)O[C@H]1c1ccccc1N=[N+]=[N-] | 0.913 | 1.5 | 0.0999 | 1.14 | 1.41 | 1.9 | 1.4 | 2.62 (inactive) | 1.03 | 0.0053 | 1.27 | -0.197 (inactive) | 0.362 (inactive) | -0.875 (inactive) | 3.13 | 1.21 (inactive) | 0.644 | -0.0445 | 0.377 | 0.458
COCCOC(=O)N1C(=O)[C@@]2(c3cc(C#CCC(C(=O)OC)C(=O)OC)ccc31)[C@H](c1ccc(OCCO)cc1)N1[C@H](c3ccccc3)[C@H](c3ccccc3)OC(=O)[C@H]1[C@@H]2C(=O)N1CCc2cc(OC)c(OC)cc2C1 | 0.119 | 0.351 | -0.0985 | 0.953 | 1.21 | 1.54 | 1.25 | 0.913 (inactive) | 0.47 | -0.131 | 1.55 | 2.13 (inactive) | 2 (inactive) | 5.2 (inactive) | 2.81 | 0.713 (inactive) | 0.0146 | 1.72 | 1.06 | 0.091
CC(C)C(CO)N1C(=O)[C@@H]2C3C(=O)OCCC/C=C\[C@H]3OC23C=CCN(Cn2nnc4ccccc42)C(=O)[C@@H]13 (stereo not given in full) | 0.314 | -0.665 | -0.148 | -0.323 | -0.72 | 1.88 | 0.476 | 0.0182 (inactive) | 0.013 | -0.306 | 0.828 | 0.0005 (inactive) | -0.299 (inactive) | 0.0668 (inactive) | 3.72 | 0.167 (inactive) | -0.159 | -0.421 | 0.144 | -0.268
CCOC(=O)C[C@H]1[C@H](OC(=O)c2ccccc2-c2ccccc2)[C@@H](NC(=O)c2ccc3ccccc3n2)c2cc(OCCCO)ccc2N1C(=O)Cc1ccc(OC)cc1 | 0.139 | 0.394 | -0.0715 | 0.158 | 0.383 | 0.336 | 0.028 | 0.63 (inactive) | 0.311 | -0.142 | 0.115 | 0.59 (inactive) | -0.167 (inactive) | -0.0843 (inactive) | 0.346 | -0.776 (inactive) | -0.111 | 0.287 | 0.384 | -0.12
CCOC(=O)C1=CC[C@@H](c2ccccc2)N(S(=O)(=O)c2ccc(C)cc2)[C@H]1c1ccccc1 | 0.322 | 0.13 | -0.0073 | 0.296 | 1.37 | 0.334 | 0.628 | -2.4 (inactive) | 0.77 | -0.265 | 0.0074 | 0.181 (inactive) | 1.88 (inactive) | 3.8 (inactive) | 1.74 | -0.794 (inactive) | 0.02 | 0.156 | 0.505 | 0.0515
CO[C@H]1O[C@H](CO)[C@@H](OC(=O)Nc2ccc(Br)cc2)[C@@H]2OC(=O)[C@@H](Cc3ccccc3)C/C=C/C[C@H](Cc3ccccc3)C(=O)O[C@@H]12 | -0.159 | 1.01 | -0.07 | 0.79 | 1.15 | 1.25 | 1.09 | 0.147 (inactive) | 0.0279 | -0.0645 | 1.44 | 1.1 (inactive) | -0.295 (inactive) | 3.58 (inactive) | 2.01 | 1.03 (inactive) | 0.0378 | 0.202 | 0.464 | -0.0668
CCOC(=O)C[C@H]1[C@H](OC(=O)c2ccc(C(=O)c3ccccc3)cc2)[C@@H](NC(=O)C2CCCCC2)c2cc(OCCCO)ccc2N1C(=O)c1ccc2ccccc2n1 | -0.244 | 0.213 | -0.0885 | 0.735 | 1.03 | 0.532 | 0.722 | 0.0852 (inactive) | 0.842 | 0.382 | 1.34 | -0.882 (inactive) | 0.708 (inactive) | 0.276 (inactive) | 2.01 | 1.25 (inactive) | -0.02 | 0.887 | 1.13 | 0.0213
